# Results: PubChem BioAssay (Tox21)
# Active and inactive are the calls of the source. Calls follow the shape of the full dose curve.
# Assay: qHTS assay to identify small molecule agonists of the sonic hedgehog signaling (Shh) pathway (AID 1259368);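 also: NIH/3T3-derived 3T3Gli1-Luc cells carrying a stable Gli1-driven firefly luciferase reporter; nearly all actives have a fitted effect of over 15% in size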
# Conditions: NIH/3T3 Gli1-Luc reporter, luciferase, 24 h, active compounds read high; series mostly up to 92.4 µM
# From the text: National Center for Advancing Translational Sciences [NCATS]
# NIH Chemical Genomics Center [NCGC]
# U.S. Environmental Protection Agency [EPA]
# National Institutes of Environmental Health Sciences [NIEHS]
# National Toxicology Program [NTP]
# The sonic hedgehog (Shh) pathway is essential for normal embryonic development. Dysregulation of the Shh pathway can cause severe developmental defects in organs. Therefore chemicals that interfere with the pathway are potential developmental toxicants. A cell line designated 3T3Gli1-Luc (DMB/OARSA/CFSAN/FDA, Laurel, MD), a NIH/3T3 derived clone containing stably integrated Gli1-Luc reporter is used to detect chemical interference of the Shh pathway, by changes in the expression of the firefly Luc gene under the control of the Gli1 transcriptional response element. This cell line was used to screen Tox21 libraries for identifying and prioritizing the potential developmental toxicants that interfere Shh pathway.
# 3T3 Gli1-Luc cells were dispensed at 2,000 per well in 5uL of culture medium into white solid bottom 1536-well plates (Greiner Bio-One, Monroe, NC) using a Multidrop Combi (Thermo Scientific, Waltham, MA) dispenser. The assay plates were incubated at 37 C and 5% CO2 for 4hr, and then 23nL of compounds dissolved in DMSO and positive control were transferred using a Pintool station (Wako, San Diego, CA). The assay plates were incubated at 37C and 5% CO2 for 24hr. For luciferase read, 4uL of Amplite Luciferase reporter gene assay reagent (AAT Bioquest, Inc. Sunnyvale, CA) was added to each well of the assay plates using Flying Reagent Dispenser (FRD, Aurora Discovery, San Diego, CA) and incubated at room temperature for 30min. The luminescence signal was measured using a ViewLux plate reader (Perkin Elmer, Shelton, CT).
# % is scaled to controls: 0 for no effect and ±100 for the full control effect.
SMILES,outcome,activity change
CN1CCC(=C2c3ccccc3C=Cc3ccccc32)CC1,inactive,–
O=S1(=O)c2cccc3cccc(c23)N1CCCN1CCN(c2ccc(F)cc2)CC1,inactive,–
CC(C)(C)c1cc(CCC(=O)OCC(COC(=O)CCc2cc(C(C)(C)C)c(O)c(C(C)(C)C)c2)(COC(=O)CCc2cc(C(C)(C)C)c(O)c(C(C)(C)C)c2)COC(=O)CCc2cc(C(C)(C)C)c(O)c(C(C)(C)C)c2)cc(C(C)(C)C)c1O,inactive,–
O=C(O)/C=C/c1cnc[nH]1,inactive,–
O=C(c1ccccc1)c1ccc2n1CCC2C(=O)O (stereo not given),inactive,–
CCCCCOC(=O)c1ccc(O)cc1,inactive,–
C=CC(=O)OCCOC(=O)CCC(=O)O,inactive,–
CCN(CCO)CCCC(C)Nc1ccnc2cc(Cl)ccc12 (stereo not given),–,0.0324% [at 8.39 µM] (inactive)
Cc1ccc2c(ccc3ccccc32)c1,inactive,–
CN1CCC(=C2c3ccccc3CCc3sccc32)CC1,inactive,–
CC(CN)CCCN (stereo not given),inactive,–
Cc1cccc(Oc2ccccc2)c1,inactive,–
CC1(C)[C@H]2CC[C@]1(C)[C@H](O)C2,inactive,–
CC(C)(C)c1ccc(S)cc1,inactive,–
O=C1CCCCCO1,inactive,–
SC1CCCC1,inactive,–
CC(=O)OC/C=C/c1ccccc1,inactive,–
CC(C(=O)O)c1ccc(C(=O)c2ccccc2)s1 (stereo not given),inactive,–
O=C=NC1CCC(CC2CCC(N=C=O)CC2)CC1 (stereo not given),inactive,–
CCCCCCCCCCCCC(=O)O,inactive,–

SMILES,outcome,activity change
Cc1cccc(C(C)(C)C)c1O,inactive,–
CCCOc1ccc2nc(NC(=O)OC)[nH]c2c1,inactive,–
COc1ccc(OC)c(OC)c1,inactive,–
O=C(CCN1CCN2CCCC2C1)N1c2ccccc2Sc2ccc(Cl)cc21 (stereo not given),–,-0.0401% [at 18.9 µM] (inactive)
CCCCCOC(=O)COc1cc(N2C(=O)C3=C(CCCC3)C2=O)c(F)cc1Cl,inactive,–
C[Si](C)O[Si](C)(C)O[Si](C)(C)O[Si](C)C,inactive,–
Cc1c(Cn2ccnc2)c2ccccc2n1CCC(=O)O,inactive,–
CC1=CCC(C(C)C)C=C1 (stereo not given),inactive,–
C=CC[N+]1([C@H]2C[C@H]3[C@@H]4CC[C@H]5C[C@H](OC(C)=O)[C@@H](N6CCCCC6)C[C@]5(C)[C@H]4CC[C@]3(C)[C@H]2OC(=O)CC)CCCCC1,inactive,–
CN1CCN(C2=Nc3cc(Cl)ccc3Nc3ccccc32)CC1,inactive,–
COCCO,inactive,–
N[C@H]1C(O)O[C@H](CO)[C@H](O)[C@@H]1O (stereo not given in full),inactive,–
O=C(O)C1CCC(C(=O)O)CC1 (stereo not given),inactive,–
CC(C)CCCCCCOC(=O)c1ccc(C(=O)OCCCCCCC(C)C)c(C(=O)OCCCCCCC(C)C)c1,inactive,–
CC1=CC(=O)/C(=C(/C)O)C(=O)O1,inactive,–
CN(C)C/C=C(/c1ccc(Br)cc1)c1cccnc1,inactive,–
CCN(CC)CCc1nc(-c2ccccc2)no1,inactive,–
Cn1sccc1=O,inactive,–
Cn1c(NCCN(CCO)CCCc2ccc([N+](=O)[O-])cc2)cc(=O)n(C)c1=O,inactive,–
Cc1cc(CC(=O)O)c(C)n1-c1ccc(Cl)cc1,inactive,–
